Source: PubChem BioAssay AID836 (Columbia University Molecular Screening Center, 2007)
The whole screen tested about 91,000 compounds, of which about 160 (0.18%) were called active.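 The calls were made as follows: active = inhibition above the batch mean plus 3 SD and confirmed as a hit by visual image inspection (cut at about 30% in these data, passing the limit was not always enough); inconclusive = above the inhibition threshold but rejected on visual inspection; inactive = the rest.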 What follows is part of a selection rich in actives, with near analogues and random picks from the rest.

Experiment: disruptors of actin filament network in HUVEC – imaging, phalloidin staining, high-content imaging, primary screen (AID 836)
Details: HUVEC TNFa F-actin phalloidin imaging, at 2 µM, hits give high values
With `Cc1cc(=O)oc2cc(OC(C)C(=O)Nc3ccc(N4CCOCC4)cc3)ccc12` (centres undefined) the inhibition was 0.5% (inactive).
With `O=[N+]([O-])c1cccc(-c2nnc3c4ccccc4c4ccccc4n23)c1` the inhibition was 5.3% (inactive).
In the case of `Cc1cccc(NC(=O)c2ccc(OCC(=O)NCc3ccccc3)cc2)c1C`, the inhibition is reported as 4.9% (inactive).
In the case of `COc1cccc(C(=O)NNC(=O)c2ccccc2Br)c1`, the inhibition is reported as -16.2% (inactive).
In the case of `Cc1ccc2nc(Nc3ccccc3O)nc(-c3ccccc3)c2c1`, the inhibition is reported as -0.7% (inactive).
In the case of `C=CCNC(=O)c1sc(SC)cc1-c1ccc(Cl)cc1`, the inhibition is reported as 7.4% (inactive).
In the case of `CCN(CC)C(=O)CSC1c2ccccc2C(=O)N1c1ccccc1` (centres undefined), the inhibition is reported as -35.9% (inactive).
With `O=C(Cc1ccccc1)N/N=C/c1ccc(Cl)cc1Cl` the inhibition was 0.1% (inactive).
With `O=C1c2oc3ccccc3c(=O)c2C(c2cccc(O)c2)N1c1ccccn1` (centres undefined) the inhibition was -31.1% (inactive).
In the case of `Cc1cc(C)c2c3c(sc2n1)C(c1ccccc1)C(C#N)=C(N)O3` (centres undefined), the inhibition is reported as 7.5% (inactive).
With `CC(C)(C)c1cc2cccnc2n1Cc1ccccc1` the inhibition was -13.7% (inactive).
In the case of `O=C(CSc1ccc(/C=N/NC(=O)c2cccc(F)c2)o1)Nc1ccccc1`, the inhibition is reported as 1.1% (inactive).
For `COC(=O)c1c(CCl)noc1C(=O)NC(C)C`, the inhibition was -7% (inactive).
In the case of `Cc1cc(C)cc(OCC(=O)Nc2nc3ccc([N+](=O)[O-])cc3s2)c1`, the inhibition is reported as -19.8% (inactive).
With `CCC(C)n1c(-c2cc(OC)c(OC)c(OC)c2)nc2nc3ccccc3nc21` (centres undefined) the inhibition was -3.2% (inactive).
In the case of `Cc1nc(C)c(C(=O)N(c2ccc(C)c(C)c2)C(C(=O)NCc2ccco2)c2ccccc2)s1` (centres undefined), the inhibition is reported as 29.1% (inactive).
In the case of `Cc1c(Br)c([N+](=O)[O-])nn1C(C)C(=O)Nc1nccs1` (centres undefined), the inhibition is reported as 7.3% (inactive).
In the case of `O=C1CCCC2=C1C(c1ccccc1)n1c(s/c(=C/c3cccc(F)c3)c1=O)=N2` (centres undefined), the inhibition is reported as 0.6% (inactive).
For `O=C(c1ccccc1)c1cc(-c2ccccn2)c(N2CCOCC2)s1`, the inhibition was -8.8% (inactive).
With `COc1cc(C(=S)N2CCOCC2)cc(OC)c1OC(=O)c1cc([N+](=O)[O-])c(C)c([N+](=O)[O-])c1` the inhibition was -7.7% (inactive).
With `COCCN1C(=O)c2oc3c(C)cc(C)cc3c(=O)c2C1c1cccc(O)c1` (centres undefined) the inhibition was 53.6% (active).
For `CCCCCCOC(=O)NCC(O)c1ccccc1` (centres undefined), the inhibition was 61.8% (active).
With `CC1CCc2c(c3ccccc3[nH]c2=O)O1` (centres undefined) the inhibition was 3% (inactive).
With `Cc1cccc(-n2cnc(C(=O)Nc3cccnc3)c2)n1` the inhibition was 1.4% (inactive).
With `CC(=O)NNc1cc(=O)c2c(=O)n(C)c(=O)n(C)c2[nH]1` the inhibition was -8.3% (inactive).
For `O=C1c2ccccc2C(=O)N1CC1c2ccccc2CCN1S(=O)(=O)c1ccccc1` (centres undefined), the inhibition was 24.7% (inactive).
For `COc1cc(/C=N/O)cc(Br)c1OCc1cccc(Cl)c1`, the inhibition was -41.4% (inactive).
For `O=C1CN(c2nc(-c3ccccc3)c3cc(Br)ccc3n2)c2ccccc2N1`, the inhibition was -17.8% (inactive).
In the case of `COc1ccc(CCNC(=O)CSc2nnc(-c3cccc(F)c3)o2)cc1OC`, the inhibition is reported as 2.3% (inactive).
In the case of `O=C(Nc1nc(-c2ccncc2)cs1)C1COc2ccccc2O1` (centres undefined), the inhibition is reported as 55.6% (active).
With `COc1ccc(/C=C(/NC(=O)c2ccc(C)cc2)c2nc3ccccc3[nH]2)cc1OC` the inhibition was 24.6% (inactive).
With `CCOC(=O)C1=C(CN2CCc3ccccc32)NC(=O)NC1c1cc(C)ccc1C` (centres undefined) the inhibition was -13.1% (inactive).
In the case of `O=c1oc2c(Cl)cc(Cl)cc2cc1-c1nnc(Nc2ccccc2F)s1`, the inhibition is reported as 5% (inactive).
For `O=C(NC1CCc2ccccc21)C12CN(Cc3ccccc3)CC1C(c1cccc([N+](=O)[O-])c1)=NO2` (centres undefined), the inhibition was 11.9% (inactive).
With `Cc1occc1C(=O)NNC(=S)NCC(C)C` the inhibition was -20.3% (inactive).
With `Cc1nc(NC2=NC(C(=O)Nc3ccc(Cl)cc3)CC(=O)N2)nc2ccccc12` (centres undefined) the inhibition was 7.9% (inactive).
In the case of `Cc1c(CCO)c(=O)[nH]n1C(=O)c1c(F)cccc1F`, the inhibition is reported as 14.6% (inactive).
For `O=C(Nc1ccccc1Cl)O/N=C(/c1ccccc1)c1ccccn1`, the inhibition was -5.5% (inactive).
With `COc1cccc(NC(=O)C2c3cc(OC)c(OC)cc3C(=O)N(C)C2c2cccnc2)c1` (centres undefined) the inhibition was 29% (inactive).
For `O=C(CNC(=O)c1ccccc1)NCC(=O)OCc1ccc(Cl)cc1`, the inhibition was -29.4% (inactive).
For `Cc1cc(OC(=O)c2ccc(Cl)cc2)cc(=O)n1C`, the inhibition was 2.4% (inactive).
With `COc1ccc(C(=O)c2c(C)oc3cc([N+](=O)[O-])c(O)c([N+](=O)[O-])c23)cc1` the inhibition was 3.1% (inactive).
In the case of `COc1cc(C(=O)NC(=S)NCc2ccco2)cc(OC)c1OC`, the inhibition is reported as -26% (inactive).
In the case of `C=CCOc1cccc(CNn2cn[nH]c2=S)c1`, the inhibition is reported as 0.7% (inactive).
In the case of `N#C/C(=C1/CCCN1)c1ccccn1`, the inhibition is reported as -5.5% (inactive).
For `O=C(Nc1cc(C(F)(F)F)ccc1Cl)c1cc2nc3c(c(C(F)(F)F)n2n1)CCCC3`, the inhibition was 0.6% (inactive).
In the case of `CCCCOC(=O)NCN1C(=O)C2C3C=CC(C3)C2C1=O` (centres undefined), the inhibition is reported as 11.5% (inactive).
For `O=C(Cn1ccc([N+](=O)[O-])n1)NCc1cccs1`, the inhibition was -5.1% (inactive).
With `O=C(NC1CCCCC1)c1cc([N+](=O)[O-])ccc1N1CCOCC1` the inhibition was -40.7% (inactive).
For `CCOC(=O)CC(=O)CSc1nc(-c2ccccc2)cc(-c2ccc(Cl)cc2)c1C#N`, the inhibition was -2.9% (inactive).
In the case of `COc1ccc(Cl)cc1NC(=O)CN(C)C(=O)CNC(=O)C12CC3CC(CC(C3)C1)C2`, the inhibition is reported as 16% (inactive).
For `O=C(/C=C/Nc1ccccc1OC(F)(F)F)C(F)(F)F`, the inhibition was 6.2% (inactive).
For `O=C(Nc1ccc(-n2ccnc2P(=O)(O)c2ccccc2)cc1)c1ccccc1Br`, the inhibition was -15.1% (inactive).
For `C=CCn1c(SCC(=O)c2c(N)n(C)c(=O)n(C)c2=O)nc2sc(CC)cc2c1=O`, the inhibition was 2% (inactive).
With `Cc1ccc(C)c(NC(=O)C2Cc3ccccc3CN2C(=O)OCc2ccccc2)c1` (centres undefined) the inhibition was 26.6% (inactive).
In the case of `CC(=O)N1Cc2ccccc2CC1C(=O)O` (centres undefined), the inhibition is reported as -11.9% (inactive).
With `COc1ccc(C(=S)Nc2ccccc2)cc1` the inhibition was 2.8% (inactive).
For `CCn1c(SC)nc(O)c(C(c2ccc(OC)c(O)c2)c2c(O)nc(SC)n(CC)c2=O)c1=O`, the inhibition was 10.2% (inactive).
For `Cc1ccc(-c2nnc(-n3nnc4ccccc43)c3ccccc23)cc1`, the inhibition was -2% (inactive).
With `COc1ccc(O)c(C=Nc2cc(C)on2)c1` the inhibition was 73.6% (active).
For `COc1ccc(CCN(C(=O)COc2ccccc2)c2nc(-c3ccccc3)cs2)cc1OC`, the inhibition was -22.5% (inactive).
In the case of `CC(=O)c1cn(CCCCCCCCCCn2cc(C(C)=O)c(=O)[nH]c2=O)c(=O)[nH]c1=O`, the inhibition is reported as 6.8% (inactive).
In the case of `Cc1nn(-c2ccccc2)c(Cl)c1C(=O)Nc1ccccc1`, the inhibition is reported as -7.8% (inactive).
In the case of `CCOC(=O)CSc1ncc(-c2cccc(Cl)c2)cn1`, the inhibition is reported as -17.9% (inactive).
